Screening results: PubChem BioAssay, National Center for Advancing Translational Sciences (NCATS)
This is a sample that favours compounds with a hit; in the whole collection about 11% have one here.
G9a block = qHTS Assay for Inhibitors of Histone Lysine Methyltransferase G9a; G9a H3K9 monomethylation, AlphaScreen, 2 h; Potency, µM (titrated, usually from 102 µM), without a hit: at the highest dose activity, negative = inhibition, usual class: inhibitors; hit rate 8.8% among 350,000; further: on the % scale 0 is the no-effect control and ±100 the full control effect; nearly all actives have a fitted effect of over 75% in size
Target sequence (Q96KQ7 913-1193 limits assumed): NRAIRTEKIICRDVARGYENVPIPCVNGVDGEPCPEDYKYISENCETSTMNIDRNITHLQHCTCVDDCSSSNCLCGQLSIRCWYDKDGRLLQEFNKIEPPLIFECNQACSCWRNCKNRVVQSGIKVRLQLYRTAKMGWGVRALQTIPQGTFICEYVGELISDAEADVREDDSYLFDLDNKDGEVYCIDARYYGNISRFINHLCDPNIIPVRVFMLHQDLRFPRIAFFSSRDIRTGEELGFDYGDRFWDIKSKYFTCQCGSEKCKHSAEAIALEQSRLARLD
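AlphaScreen detection with an anti-monomethyl H3K9 antibody quantified product after a 2 h room-temperature reaction containing 500 nM biotinylated H3K9 peptide, 20 µM SAM and 20 nM enzyme, which had been preincubated 15 min with compound.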
HP1b binding inh = HTS for Inhibitors of HP1-beta Chromodomain Interactions with Methylated Histone Tails; AlphaScreen HP1-beta / biotin-H3K9me3 peptide binding; AID 540317, 2011; hit rate 0.56% among 390,000; Chromobox protein homolog 1 (Homo sapiens), P83916; Potency, µM (top dose mostly 114 µM), for inactives: top-dose activity change, negative = inhibition, most hits filed as inhibitors; further: nearly all actives have a fitted effect of over 70% in size
Target sequence (P83916 whole entry, looked up): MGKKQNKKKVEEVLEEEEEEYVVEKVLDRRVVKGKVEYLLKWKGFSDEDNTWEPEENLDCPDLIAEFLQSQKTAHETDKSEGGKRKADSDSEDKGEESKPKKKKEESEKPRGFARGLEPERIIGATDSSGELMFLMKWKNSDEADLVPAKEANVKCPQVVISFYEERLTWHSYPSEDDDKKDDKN
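Compound inhibition of the preformed complex between 50 nM HP1-beta and 50 nM biotinylated H3K9me3 peptide was read by AlphaScreen. Buffer was PBS pH 7.4 with 0.01% Tween-20. Incubations ran 30 min at room temperature, with 10 ug/mL donor/acceptor beads.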
L3MBTL1 inh = qHTS Assay for the Inhibitors of L3MBTL1. Lethal(3)malignant brain tumor-like protein 1 (Homo sapiens), Q9Y468. AlphaScreen L3MBTL1–H3K9me1 peptide binding. Potency, µM (top dose mostly 57.1 µM), for the others: at the top dose activity, negative = inhibition, usual class: inhibitors. hit rate 0.66% among 230,000. AID 485360, 2010; further: on the % scale 0 is the no-effect control and ±100 the full control effect; nearly all actives have a fitted effect of over 60% in size
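L3MBTL1 50 nM + b-AHA-H3(1-15)K9me1 75 nM, 30 min RT; compound added, 30 min RT; streptavidin donor/Ni-chelate acceptor beads 10 ug/mL each final, 30 min RT dark; AlphaScreen read.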
BAZ2B inh = qHTS Assay for Inhibitors of BAZ2B; Bromodomain adjacent to zinc finger domain protein 2B (Homo sapiens), Q9UIF8; AlphaScreen BAZ2B-H3K14Ac peptide displacement; Potency, µM (titrated, usually from 114 µM), for inactives: at the top dose activity change, negative = inhibition, hits mostly inhibitors; hit rate 4.4% among 360,000; AID 504333, 2011; further: on the % scale 0 is the no-effect control and ±100 the full control effect; nearly all actives have a fitted effect of over 60% in size
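Inhibition is scored as reduced AlphaScreen emission. The BAZ2B/b-H3(5-23)K14Ac complex (50 nM each) in PBS pH 7.4, 0.01% Tween-20 meets compound (up to 110 uM) for 30 min at RT before bead addition.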
JMJD2A Tudor = qHTS Assay for Inhibitors of JMJD2A-Tudor Domain. Lysine-specific demethylase 4A (Homo sapiens), O75164. AlphaScreen JMJD2A-Tudor / H3K4me3 peptide binding. Potency, µM (series often up to 114 µM), for the others: at the top dose activity change, negative = inhibition, usual class: inhibitors. hit rate 4.4% among 390,000. AID 504339, 2011; further: on the % scale 0 is the no-effect control and ±100 the full control effect; nearly all actives have a fitted effect of over 50% in size
* hit, by the source's call; u = inconclusive; x = not tested or not shown; [ ] = another dose, or the depositor's remark. The call rests on the fitted dose curve; in most records, active means well fitted inhibition curve with a large enough effect; inconclusive means small, poorly fitted or top-dose-only effect; inactive means no such curve, though single readings can be large or run the other way. Potency means the concentration at half of the fitted maximal effect.

SMILES	G9a block	HP1b binding inh	L3MBTL1 inh	BAZ2B inh	JMJD2A Tudor
COc1cc(CN2CCN(Cc3cccc(OC)c3OC)CC2)cc(OC)c1	44.7µM*	35.5µM*	x	17.8µM*	3.98µM*
CCc1ccc(-c2ccc(C(=O)O)cc2)nc1	-5.6%[59 µM]	12.4%	12.0%	7.7%	-13.6%
Cc1ccc(-c2cc(C(=O)NCCCN3CCOCC3)no2)cc1	2.8%[12.7 µM]	23.9%	-1.1%	8.0%	-16.6%
COc1ccc(C2C3=C(N=C4SCC(=O)N42)c2ccccc2CC3)cc1 (stereo not drawn)	50.1µM*	1.0%	16.9%	12.2%	-35.1%
COc1cccc(CNC(=O)Cc2csc3ccccc23)c1OC	-4.9%[59 µM]	42.2%	x	0.5%	-9.1%
CCOc1ccc(N/C(C)=C/C(=O)c2ccc3c(c2)OCCO3)cc1	x	-29.5%	-6.9%	u	u
CCOc1ccc(NC(=O)COc2ccccc2)c([N+](=O)[O-])c1	u	u	-15.5%	u	u
Cc1ccccc1CSc1ccc(-c2cccs2)nn1	120.7%[59 µM]	136.1%	x	74.6%	55.7%
CCOC(=O)CSc1n[nH]c(NC(=O)NC(C)C)n1	x	15.5%	12.1%	2.4%	-9.7%
COc1cc(NC(=O)C2C3C=CC(C3)C2C(=O)O)c(OC)cc1Cl (stereo not drawn)	11.2µM*	18.8%	-6.9%	0.3%	-17.8%
FC(F)(F)c1cnc(-n2cc[nH]c2=S)c(Cl)c1	31.6µM*	29.1%	x	13.3%	79.4µM*
OCc1cc2c(cn1)[nH]c1ccccc12	37.2%[59 µM]	x	x	x	x
Nc1ccccc1C(=O)C[C@H](N)C(=O)O	1.9%[59 µM]	1.6%	x	x	17.8µM*
O=C1NCCCC2c3cc(O)c4ccccc4c3OC12N1CCCCC1 (stereo not drawn)	3.55µM*	x	-16.8%	u	x
Cc1cccc(NC(=O)C(C)OC(=O)c2ccccc2NS(=O)(=O)c2cc(C)c(C)c([N+](=O)[O-])c2)c1 (stereo not drawn)	-18.7%[59 µM]	13.1%	-11.9%	-11.2%	-25.7%
COc1cccc(/C=c2\sc3nc(-c4cccs4)nn3c2=O)c1OC	-42.3%[59 µM]	-18.8%	6.7%	-24.0%	-20.8%
Cc1oc(-c2ccc(Cl)cc2)cc1C(=O)/C(C#N)=C/Nc1cccc(OC(F)(F)F)c1	50.1µM*	17.2%	-11.6%	-16.5%	-12.8%
COc1ccc(N2CCN(C(c3cccs3)C(C)NC(=O)C(=O)N3CCCC3)CC2)cc1 (stereo not drawn)	44.7µM*	-3.7%	x	39.8µM*	u
CCC(C)n1c(-c2cccc(S(=O)(=O)N(CC)CC)c2)n[nH]c1=S (stereo not drawn)	8.91µM*	15.2%	x	2.1%	10µM*
Cc1ccc(S(=O)(=O)N2CCC(N3CCN(Cc4ccccc4)C(=O)C3=O)CC2)cc1C	6.9%[59 µM]	17.2%	x	-2.2%	-21.8%
CCOC(=O)C(=NC1CCS(=O)(=O)C1)NNc1ccccc1Cl (stereo not drawn)	u	u	x	u	-8.1%[11.4 µM]
CCOC(=O)c1cnc2c(ccc3ccccc32)c1Nc1ccc(OC)cc1OC	u	-2.3%	x	u	u
CCCn1nnnc1NC(=O)c1cc(Cl)ccc1Cl	8.91µM*	12.5%	4.3%	56.2µM*	39.8µM*
O=C(CN1CCc2ccccc21)NCc1ccc2c(c1)OCO2	21.9%[59 µM]	11.6%	-5.7%	-31.4%	-32.0%
CCC(=O)N1CCc2cc(CNC(=O)Cc3ccc(F)cc3)ccc21	1.3%[59 µM]	27.1%	x	-5.8%	-12.7%
SMILES	G9a block	HP1b binding inh	L3MBTL1 inh	BAZ2B inh	JMJD2A Tudor
C=CCN1C(=O)C(CC(=O)Nc2ccc(OCCC)cc2)N(CCCN2CCN(Cc3ccccc3)CC2)C1=S (stereo not drawn)	u	-20.9%	x	10µM*	u
Oc1ccccc1/C=N/Nc1cc(N2CCCC2)nc(N2CCCC2)n1	u	u	u	25.1µM*	28.2µM*
O=C1NN(c2ccccc2)C(=O)/C1=C/c1ccc(Sc2cccc3ccccc23)o1	31.6µM*	u	u	10µM*	u
Cc1ccc(NC(=O)COc2coc(CN3CCc4ccccc43)cc2=O)c(C)c1	u	-19.2%	-14.7%	50.1µM*	u
Cc1ccc(O)c(C2=NCCNC(C(F)(F)F)=C2)c1	u	-0.3%	x	-8.0%	18.3%
Cc1ccc(S(=O)(=O)C2CCN(c3nc(-c4cccs4)nc4ccccc34)CC2)cc1	x	18.1%	x	x	-23.8%
Cc1cc(OC(=O)C(C)(C)C)c([N+](=O)[O-])c(=O)[nH]1	1.41µM*	27.6%	x	4.0%	-6.3%
COc1ccc(NC(=O)c2ccccc2NS(=O)(=O)c2ccc(C)cc2)c([N+](=O)[O-])c1	3.16µM*	-29.6%	-8.8%	u	u
Cc1c(C)c2c(c(C)c1OC(=O)c1cccnc1)CC[C@@](C)(CCC[C@H](C)CCC[C@H](C)CCCC(C)C)O2	27.5%[59 µM]	x	x	x	x
CCCS(=O)(=O)NCCc1csc2nc(-c3ccc(OC)cc3)nn12	9.0%[59 µM]	29.3%	x	0.0%	-11.7%
Cc1cn(C2OC(COC(=O)c3ccccc3)C(O)C2Cl)c(=O)[nH]c1=O (stereo not drawn)	50.1µM*	52.6%	5.2%	-12.7%	-4.9%
CC(=O)c1ccc(NC(=S)Nc2cccc3cnccc23)cc1	u	2.6%	x	u	-12.4%
CC(C)(C)c1cc(NCCCn2ccnc2)n2ncc(-c3ccccc3)c2n1	u	10.2%	-9.4%	56.2µM*	u
CCOC(=O)CN(Cc1ccccc1)C(=O)OC(C)(C)C	5.7%	32.7%	-2.7%	10.6%	-10.3%
COc1nc(N(C)C)nc(N(C#N)S(=O)(=O)c2ccc(C)cc2)n1	u	23.7%	1.1%	-12.7%	-11.0%
Cc1[nH]n(-c2ccccc2)c(=O)c1/C=N/NC(=O)c1ccc(O)cc1O	u	57.0%	x	25.1µM*	22.4µM*
COc1cc(OC)cc(C(=O)N2CCN(C3CCN(Cc4ccccc4)CC3)CC2)c1	2.51µM*	u	x	14.1µM*	1.12µM*
CC(=O)c1c(C)[nH]c(C(=O)CSc2nnc(NC3CC3)s2)c1C	50.1µM*	63.7%	8.4%	-22.6%	-11.3%
COc1ccccc1Nc1nnc(SCc2cc(=O)n3cc(C)ccc3n2)s1	12.6µM*	31.5%	-0.1%	-27.6%	-8.3%
